Compounds without any hit were thinned out: in the full panel of roughly 83,000, 20% have a hit.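 48-hour exposure, single concentration, 96-well plates; percent growth endpoint where 0 means no net growth. Active: below 10.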 Values without a mark were called inactive. The source made the active and inactive calls.
Tested on: UACC-257 melanoma
Test: NCI-60 one-dose screen, 48 h (100 = growth as untreated, 0 = no growth, -100 = all killed)
Conditions: 10 µM unless noted

SMILES	growth
Cn1c2ccccc2c2c3c(c4c5cc(Br)ccc5n(C)c4c21)C(=O)N(O)C3=O	48.6%
c1ccc2cc(Cn3cc(CSc4nc5ccccc5s4)nn3)ccc2c1	99.9%
COCCn1cc(-c2nc(-c3cc4cccnc4n3C)cs2)c2ccccc21	49%
COc1ccc(C2[C@@H](Cl)C(=O)N2c2cc(OC)c(OC)c(OC)c2)cc1Cl (stereo not given in full)	31.5%
N#Cc1nn(-c2cc(=O)[nH]c3ccc(Br)cc23)c(N)c1C#N	93.4%
CC1=C2CC/C(C)=C/CC[C@]3(C)O[C@H]3CC/C(C)=C/[C@H]2OC1	98.3%
CN(C)CCCn1c2c(c3cnccc3c1=O)C(=O)c1ccccc1-2	-26.8% (active)
CN1CCOCCN(C)Cc2ccc3ccc(cc3c2)CN(C)CCOCCN(C)Cc2ccc3ccc(cc3c2)C1	110%
COc1ccc2c(O)c(/C=C3\N=Nc4ncccc43)oc2c1C[C@@H]1CCNC[C@H]1F	13.7%
COc1cc(/C=C2\C(=O)N(CCCOc3cc(O)c4c(=O)cc(-c5ccccc5)oc4c3)c3ccccc32)cc(OC)c1O	90.9%
Cc1ccc(S(=O)(=O)c2nc(-c3ccccc3)oc2SCC(N)=O)cc1	113%
C=CN(C(=O)N1CCN(c2cc3c(cc2F)c(=O)c(C(=O)O)cn3C2CC2)CC1)c1nc(-c2ccccc2)cs1	100%
Cc1ccc(NC(=O)c2sc3nc(C)c(C(O)c4ccccc4)cc3c2N)cc1 (stereo not given)	60.2%
Nc1c(Br)cc2c(c1Br)Cc1cc([N+](=O)[O-])ccc1-2	93.5%
Cn1cc(-c2nc3c(F)cc4[nH]ncc4c3c3c2CCCC3)c(C(F)(F)F)n1	53.5%
CCCCCc1ccc(S(=O)(=O)Nc2ccc3nc(N)oc3c2)cc1	34.4%
Nc1ncnc2c1N=C(c1ccc(F)cc1)CC(c1cccc(Nc3ccnc4cc(Cl)ccc34)c1)N2 (stereo not given)	106%
CCOC(=O)c1[nH]cc2c1CCc1sc(Nc3ccccn3)nc1-2	73.8%
C=C(C)[C@@H]1CC[C@]2(CO)CC[C@]3(C)[C@H](CC[C@@H]4[C@@](C)(CCCN)[C@H](C(=C)C)CC[C@]43C)[C@@H]12	-78.9% (active)
CCN1C(=O)N(c2ccccc2)C2NC(=S)N(/N=C/C=C/c3ccccc3OC)C21 (stereo not given)	22%

SMILES	growth
CN1c2ccccc2S(=O)(=O)n2c(SCC(=O)Nc3nc4ccc(F)cc4s3)nnc21	86.2%
Clc1ccc(Nc2nnc(CNc3ccccc3)c3ccccc23)cc1	-6.49% (active)
N#C/C(=C\c1ccc(-c2cccc(Cl)c2)o1)C(=O)Nc1ncc(Cc2ccc(Cl)cc2)s1	23.9%
CN(C)CCC(CCN(C)C)(C(=O)O)c1ccccc1	99.7%
CC1(C)CC[C@]23CC[C@]4(C)[C@H](CC[C@@H]5[C@@]6(C)C/C(=C/O)C(=O)C(C)(C)[C@@H]6CC[C@]54C)[C@H]2[C@H]1OC3	101%
CN(C)C1CN(C(=O)c2cc(-c3ccc4ncnc(N5CCc6cc(F)c(Cl)cc65)c4c3)cnc2N)C1	16.4%
Cc1[nH]n(-c2cccc(Cl)c2)c(=O)c1/C=C1\C=c2ccccc2=CC1=O	80%
COCCn1cc(-c2csc(-c3c[nH]c4ccccc34)n2)c2cccnc21	45.9%
COC(=O)c1c2c(c[n+]([O-])c1C)C(=O)C=C(NCc1ccccc1)C2=O	-92.2% (active)
ClC(Cl)c1nc(-c2ccccc2)n2nc(-c3ccccc3)cc2n1	33.9%
CN(C)c1ccc([C@@H](C(=O)Nc2cccc([N+](=O)[O-])c2)N(C(=O)c2cc3ccccc3[nH]2)c2cccc([N+](=O)[O-])c2)cc1	93.4%
CC(C)(Sc1cc(C(C)(C)C)c(O)c(C(C)(C)C)c1)Sc1cc(C(C)(C)C)c(OC(=O)CCC(=O)O)c(C(C)(C)C)c1	61.8%
COc1cc(C=C2C(=O)NC(=S)NC2=O)cc(CN2CCCC2)c1O	98.8%
Cc1cc(C)c2c(c1)N(C)c1ncnc(-n3c(C)nc4cc(C)ccc43)c1CC2C (stereo not given)	25.8%
Brc1ccc(Nc2nc(Nc3cnc4ccccc4c3)c3[nH]cnc3n2)cc1	90.3%
COc1cc(C[C@H]2COc3cc(O)cc(O)c3C2=O)ccc1O	35.8%
CC(=O)c1c(Nc2cccc(F)c2)[nH]c2c(Cl)cc(Cl)c(Cl)c2c1=O	-14.2% (active)
COC12C=C/C(=C(/C(=O)OCc3csc(SC)n3)C(=O)CCCCCCCCC3(OC)C=C/C(=C(/C(=O)OCc4cnc(SC)s4)C(=O)CCCCCCCC1)O3)O2 (stereo not given)	56.8%
COC12C=C/C(=C(/C(=O)OCCSc3ccnn3C)C(=O)CCCCCCCCC3(OC)C=C/C(=C(/C(=O)OCCSc4ccnn4C)C(=O)CCCCCCCC1)O3)O2	40.3%
O=C(/C=C/C12c3ccccc3C(c3ccccc31)C1C(=O)NC(=O)C12)c1ccco1 (stereo not given)	44.9%

Reference: PubChem BioAssay (NCI)
